# Several values for one entry are separate records, joined by “and”; a condition that tells them apart may be missing. Equal entries are not always repeated. Records with an inconclusive call do not appear. Entries that show only a call come without a potency. Some structures have more than one record in an assay (separate samples or runs), and their calls can disagree. Activity calls are given as the source filed them. Unless noted, calls follow the shape of the dose curve; as a rule, active = well fitted curve in the direction sought with a large enough effect; inconclusive = small, poorly fitted or top-dose-only effect, or another doubt; inactive = no such curve, though single readings can be large; an effect the other way counts as inactive or inconclusive.
# Legend:
# [1] = system: Es-2; test: Primary qHTS to identify gynecologic anti-cancer compounds using libraries of approved drugs and bioactive compounds (AID 1345084); settings: Gynecologic cancer cell panel viability, ATPlite luminescence, 48 h; series mostly up to 57.5 µM; also: nearly all actives have a fitted effect of over 55% in size; also: potency is read from the fitted curve at half-maximal effect
# Procedure, shortened: (§1)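 Measured: luminescence after ATPlite addition (15 min, RT). Exposure: 48 h, 37 C, 5% CO2.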
# [2] = system: HeLa; test: as above; settings: Gynecologic cancer cell panel viability, ATPlite luminescence, 48 h; series mostly up to 57.5 µM
# Procedure, shortened: as §1
# [3] = system: Hek293T; test: as above; settings: Gynecologic cancer cell panel viability, ATPlite luminescence, 48 h, control line for the selectivity index; series mostly up to 57.5 µM
# Procedure, shortened: as §1
# [4] = system: JEG-3; test: as above; settings: Gynecologic cancer cell panel viability, ATPlite luminescence, 48 h; series mostly up to 57.5 µM
# Procedure, shortened: as §1
# [5] = system: OV90; test: as above; settings: Gynecologic cancer cell panel viability, ATPlite luminescence, 48 h; series mostly up to 57.5 µM
# Procedure, shortened: as §1
# [6] = system: PA-1; test: as above; settings: Gynecologic cancer cell panel viability, ATPlite luminescence, 48 h; series mostly up to 57.5 µM
# Procedure, shortened: as §1
# [7] = system: SKOV3; test: as above; settings: Gynecologic cancer cell panel viability, ATPlite luminescence, 48 h; series mostly up to 57.5 µM
# Procedure, shortened: as §1
# [8] = system: Tov-21-G; test: as above; settings: Gynecologic cancer cell panel viability, ATPlite luminescence, 48 h; series mostly up to 57.5 µM
# Procedure, shortened: as §1
# [9] = system: Tov112D; test: as above; settings: Gynecologic cancer cell panel viability, ATPlite luminescence, 48 h; series mostly up to 57.5 µM
# Procedure, shortened: as §1
# [10] = Drug repurposing screens with cells derived from glioblastoma tumor samples (AID 1345199); settings: GBM patient neurospheres viability, ATP luminescence, 48 h; also: nearly all actives have a fitted effect of over 40% in size; also: potency is read from the fitted curve at half-maximal effect
# Procedure, shortened: (§2)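 Four patient lines of CD133+ GBM neurospheres were screened at several concentrations; hits were retested in those lines plus three slower-growing GBM lines, using 48-hour treatment and ATP-based viability.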
# [11] = system: astro; test: as above; settings: viability, ATP luminescence, 48 h; series mostly up to 45.9 µM
# Procedure, shortened: as §2
# [12] = biological target: Nuclear receptor subfamily 1 group I member 2 (Rattus norvegicus) (UniProt Q9R1A7); test: qHTS assay for small molecule activators of the rat pregnane X receptor (rPXR) signaling pathway (AID 651751; call rule not given here); settings: rPXR reporter cells, luciferase (One-Glo), 24 h
# Sequence of Nuclear receptor subfamily 1 group I member 2 (Rattus norvegicus) (Q9R1A7 whole entry, looked up): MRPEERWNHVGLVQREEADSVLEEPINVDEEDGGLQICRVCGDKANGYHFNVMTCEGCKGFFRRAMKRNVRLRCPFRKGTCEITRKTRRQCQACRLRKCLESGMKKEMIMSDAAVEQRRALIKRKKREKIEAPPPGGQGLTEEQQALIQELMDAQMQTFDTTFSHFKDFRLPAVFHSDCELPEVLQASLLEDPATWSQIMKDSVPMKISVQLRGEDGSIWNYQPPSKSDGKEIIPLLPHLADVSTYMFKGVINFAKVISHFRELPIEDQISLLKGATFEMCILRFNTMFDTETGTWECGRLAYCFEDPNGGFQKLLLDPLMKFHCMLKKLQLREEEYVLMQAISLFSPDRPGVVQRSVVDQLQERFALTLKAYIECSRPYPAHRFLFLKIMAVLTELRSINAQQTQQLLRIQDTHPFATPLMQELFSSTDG
# [13] = at 45.9 µM (top of the series), tumour line B
# [14] = at 45.9 µM (top of the series), tumour line D
# [15] = at 46.1 µM (top of the series), tumour line C
# [16] = at 91.6 µM (top of the series), tumour line B
# [17] = at 91.6 µM (top of the series), tumour line D
# [18] = at 99.2 µM (top of the series), tumour line C
structure (smiles),measurement,setting,value
CC(=O)[C@@]1(O)CC[C@H]2[C@@H]3CCC4=CC(=O)CC[C@]4(C)[C@H]3CC[C@@]21C,Potency,[1],inactive
same,Potency,[2],inactive
same,Potency,[3],inactive
same,Potency,[4],inactive
same,Potency,[5],inactive
same,Potency,[6],inactive
same,Potency,[7],inactive
same,Potency,[8],inactive
same,Potency,[9],inactive
same,"activity, negative = cell killing",[10]; [13],-19.9% (inactive)
same,"activity, negative = cell killing",[10]; [14],-29.7% (inactive)
same,"activity, negative = cell killing",[10]; [15],-20.5% (inactive)
Nc1c2c(nc3ccccc13)CCCC2O (stereo unspecified),Potency,[1],inactive
same,Potency,[2],inactive
same,Potency,[3],inactive
same,Potency,[4],inactive
same,Potency,[5],inactive
same,Potency,[6],inactive
same,Potency,[7],inactive
same,Potency,[8],inactive
same,Potency,[9],inactive
same,"activity, negative = cell killing",[10]; [13],4.45% (inactive)
same,"activity, negative = cell killing",[10]; [14],4.03% (inactive)
same,"activity, negative = cell killing",[10]; [15],-7.2% (inactive)
CCCCOCCOCCOCc1cc2c(cc1CCC)OCO2,Potency,[1],inactive
same,Potency,[2],inactive
same,Potency,[3],inactive
same,Potency,[4],inactive
same,Potency,[5],inactive
same,Potency,[6],inactive
same,Potency,[7],inactive
same,Potency,[8],inactive
same,Potency,[9],inactive
same,"activity, negative = cell killing",[10]; [13],-4.83% (inactive)
same,"activity, negative = cell killing",[10]; [14],11.7% (inactive)
same,"activity, negative = cell killing",[10]; [15],-0.263% (inactive)
same,"activity, negative = cell killing",[10]; [16],-11.5% (inactive)
same,"activity, negative = cell killing",[10]; [17],-27.9% (inactive)
same,"activity, negative = cell killing",[10]; [18],13.4% (inactive)
same,Potency,[10]; tumour line A,31.6 µM (active)
same,Potency,[11],inactive
NC(=Nc1ccccc1)Nc1ccccc1,Potency,[1],inactive
same,Potency,[2],inactive
same,Potency,[3],inactive
same,Potency,[4],inactive
same,Potency,[5],14.1 µM (active) and inactive
same,Potency,[6],inactive
same,Potency,[7],inactive
same,Potency,[8],inactive
same,Potency,[9],inactive
same,"activity, negative = cell killing",[10]; [13],-2.03% (inactive)
same,"activity, negative = cell killing",[10]; [14],-11.9% (inactive)
same,"activity, negative = cell killing",[10]; [15],5.57% (inactive)
same,"activity, negative = cell killing",[10]; [16],-24.2% (inactive)
same,"activity, negative = cell killing",[10]; [17],-23% (inactive)
same,"activity, negative = cell killing",[10]; [18],19% (inactive)
same,Potency,[10]; tumour line A,25.1 µM (active)
same,Potency,[11],inactive
same,max response,[12],-0.275% (inactive) and 5.17% (inactive)
O=C(CCNNC(=O)c1ccncc1)NCc1ccccc1,Potency,[1],inactive
same,Potency,[2],inactive
same,Potency,[3],inactive
same,Potency,[4],inactive
same,Potency,[5],inactive
same,Potency,[6],inactive
same,Potency,[7],inactive
same,Potency,[8],inactive
same,Potency,[9],inactive
same,"activity, negative = cell killing",[10]; [13],-4.66% (inactive)
same,"activity, negative = cell killing",[10]; [14],-5.12% (inactive)
same,"activity, negative = cell killing","[10]; at 46 µM (top of the series), tumour line A",-24.8% (inactive)
same,"activity, negative = cell killing",[10]; [15],1.75% (inactive)
same,Potency,[11],inactive
CCOC(=O)C1=C(C)NC(C)=C(C(=O)OC)C1c1cccc([N+](=O)[O-])c1 (stereo unspecified),Potency,[1],inactive
same,Potency,[2],inactive
same,Potency,[3],inactive
same,Potency,[4],inactive
same,Potency,[5],inactive
same,Potency,[6],inactive
same,Potency,[7],inactive
same,Potency,[8],inactive
same,Potency,[9],inactive
same,"activity, negative = cell killing",[10]; [13],3.31% (inactive)
same,"activity, negative = cell killing",[10]; [14],-28.4% (inactive)
same,"activity, negative = cell killing",[10]; [15],-23.9% (inactive)
same,Potency,[10]; tumour line A,11.2 µM (active)
same,Potency,[11],inactive
CC(=O)OC(C)C[N+](C)(C)C (stereo unspecified),Potency,[1],inactive
same,Potency,[2],inactive
same,Potency,[3],inactive
same,Potency,[4],inactive
same,Potency,[5],inactive
same,Potency,[6],inactive
same,Potency,[7],inactive
same,Potency,[8],inactive
same,Potency,[9],inactive
same,"activity, negative = cell killing","[10]; at 20 µM (top of the series), tumour line C",12% (inactive)
same,"activity, negative = cell killing","[10]; at 21.2 µM (top of the series), tumour line B",6.44% (inactive)
same,"activity, negative = cell killing","[10]; at 21.2 µM (top of the series), tumour line D",-7.66% (inactive)
same,"activity, negative = cell killing","[10]; at 21.3 µM (top of the series), tumour line A",-14.4% (inactive)
same,Potency,[11],inactive

# — PubChem BioAssay (NCATS)
